# According to the supplement of paper PMC8728848:
# The full list was thinned out, with the strongest signals kept by preference.
# B1: PX9896A-bth-573-26-573 (Bacteroides thetaiotaomicron) (protein)
# chain: ETNNLKTKEDMYKYFGTSKSMLTHVYSYMPQGYQLFATSGGIFTEDRYSMRDCASDDGEFGAYADNIQNTNNGNWSPIKTYDDSWTLYRGIRAANSFIAEIAQVDFTRYEHDGQYTNWMKQLKYFPYEARVLRAHYFFELARRYGDIAMPLEVLTEEEANTIGKTPFSEVISFIVSECDDAANNLPDSYVNEPGAEIGRVTKGFAMAVKSKALLYAASKLHNPSMDTELWKKSAKAAIDIINTGLYSLDPQESANNLDSKEVVLMRINGDDSDFEMFNLPLRMTAGTRTSSLIPYSNYPSQNLVDAFETVNGYKVTLENTGWVCEDPAFDPQSPYENRDKRFYRAILANGMSFKDYTIETFKGGADDGIVSQGGSPTGYFLRKYIQEATSFEPGKEAVSKHHWVIYRYAETLLTYAESMVNAFNDVNYTDETYKYSALWAINEVRKNADMPLIPSMGKDEFMERLYNEWRVEFAFEDHRFWDVRRWKIADTTQRELYGVKIEKQADGTFNFYKNLYETRNWRDCMYLYPIPQSELYKNTNLNPQNTGW
# Columns and labels:
# Assay in all cases: glycan array binding signal (z-score within array); higher = stronger binding
# Conditions in all cases: glycan notation: IUPAC condensed, linker removed
# GalNAc6S(b1-4)GlcNAc = biological target: GalNAc6S(b1-4)GlcNAc
# Outline: (§1)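 Negative Z-scores can be read as non-binding. The Z-score is calculated within each array and then averaged across arrays of one protein sequence at different concentrations or buffers and across linkers. Arrays, 3228 in all, were curated from the Consortium for Functional Glycomics database and kept only where the protein sequence was available.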
# Glc(b1-4)Glc = biological target: Glc(b1-4)Glc
# Outline: as §1
# [1] = biological target: GlcNAc(b1-3)Gal(b1-3)GalNAc
# Outline: as §1
# GlcNAc(b1-3)Gal(b1-4)Glc = biological target: GlcNAc(b1-3)Gal(b1-4)Glc
# Outline: as §1
# [2] = biological target: GlcNAc(b1-3)Gal(b1-4)GlcNAc(b1-2)[GlcNAc(b1-3)Gal(b1-4)GlcNAc(b1-6)]Man(a1-6)[GlcNAc(b1-3)Gal(b1-4)GlcNAc(b1-2)Man(a1-3)]Man(b1-4)GlcNAc(b1-4)GlcNAc
# Outline: as §1
# [3] = biological target: GlcNAc(b1-3)Gal(b1-4)GlcNAc(b1-3)Gal(b1-4)GlcNAc
# Outline: as §1
# [4] = biological target: GlcNAc(b1-4)GlcNAc(b1-4)GlcNAc(b1-4)GlcNAc(b1-4)GlcNAc(b1-4)GlcNAc
# Outline: as §1
# [5] = biological target: GlcNAc6S(b1-3)Gal(b1-4)GlcNAc
# Outline: as §1
# [6] = biological target: Neu5Ac(a2-3)Gal(b1-3)GalNAc
# Outline: as §1
# [7] = biological target: Neu5Ac(a2-3)Gal(b1-3)GlcNAc(b1-2)Man(a1-3)[GlcNAc(b1-4)][Neu5Ac(a2-3)Gal(b1-3)GlcNAc(b1-2)Man(a1-6)]Man(b1-4)GlcNAc(b1-4)GlcNAc
# Outline: as §1
# [8] = biological target: Neu5Ac(a2-3)Gal(b1-4)GlcNAc(b1-2)[Neu5Ac(a2-3)Gal(b1-4)GlcNAc(b1-4)]Man(a1-3)[GlcNAc(b1-4)][Neu5Ac(a2-3)Gal(b1-4)GlcNAc(b1-2)[Neu5Ac(a2-3)Gal(b1-4)GlcNAc(b1-6)]Man(a1-6)]Man(b1-4)GlcNAc(b1-4)GlcNAc
# Outline: as §1
# [9] = biological target: Neu5Ac(a2-3)Gal(b1-4)GlcNAc(b1-3)Gal(b1-4)GlcNAc(b1-2)Man(a1-3)[Neu5Ac(a2-3)Gal(b1-4)GlcNAc(b1-3)Gal(b1-4)GlcNAc(b1-2)Man(a1-6)]Man(b1-4)GlcNAc(b1-4)GlcNAc
# Outline: as §1
# [10] = biological target: Neu5Ac(a2-3)Gal(b1-4)GlcNAc(b1-3)Gal(b1-4)[Fuc(a1-3)]GlcNAc
# Outline: as §1
# [11] = biological target: Neu5Ac(a2-3)Gal(b1-4)[Fuc(a1-3)]GlcNAc(b1-2)Man
# Outline: as §1
# [12] = biological target: Neu5Ac(a2-3)Gal(b1-4)[Fuc(a1-3)]GlcNAc(b1-3)GalNAc
# Outline: as §1
# [13] = biological target: Neu5Ac(a2-3)Gal6S(b1-4)[Fuc(a1-3)]GlcNAc
# Outline: as §1
# [14] = biological target: Neu5Ac(a2-3)[GalNAc(b1-4)]Gal(b1-4)GlcNAc(b1-3)GalNAc
# Outline: as §1
# [15] = biological target: Neu5Ac(a2-6)Gal(b1-4)GlcNAc(b1-2)Man
# Outline: as §1
# [16] = biological target: Neu5Ac(a2-6)Gal(b1-4)GlcNAc(b1-2)Man(a1-6)[GlcNAc(b1-2)Man(a1-3)]Man(b1-4)GlcNAc(b1-4)GlcNAc
# Outline: as §1
# [17] = biological target: Neu5Ac(a2-6)Gal(b1-4)GlcNAc(b1-2)[Neu5Ac(a2-6)Gal(b1-4)GlcNAc(b1-4)]Man(a1-3)[GlcNAc(b1-4)][Neu5Ac(a2-6)Gal(b1-4)GlcNAc(b1-2)[Neu5Ac(a2-6)Gal(b1-4)GlcNAc(b1-6)]Man(a1-6)]Man(b1-4)GlcNAc(b1-4)GlcNAc
# Outline: as §1
# [18] = biological target: Neu5Ac(a2-6)Gal(b1-4)GlcNAc(b1-2)[Neu5Ac(a2-6)Gal(b1-4)GlcNAc(b1-6)]Man(a1-6)[Neu5Ac(a2-6)Gal(b1-4)GlcNAc(b1-2)Man(a1-3)][GlcNAc(b1-4)]Man(b1-4)GlcNAc(b1-4)GlcNAc
# Outline: as §1
# [19] = biological target: Neu5Ac(a2-6)Gal(b1-4)GlcNAc(b1-3)Gal(b1-4)GlcNAc(b1-3)Gal(b1-4)GlcNAc(b1-2)Man(a1-3)[Neu5Ac(a2-6)Gal(b1-4)GlcNAc(b1-3)Gal(b1-4)GlcNAc(b1-3)Gal(b1-4)GlcNAc(b1-2)Man(a1-6)]GalNAc
# Outline: as §1
# [20] = biological target: Neu5Ac(a2-8)Neu5Ac(a2-3)[GalNAc(b1-4)]Gal(b1-4)Glc
# Outline: as §1
# [21] = biological target: Neu5Ac(a2-8)Neu5Ac(a2-8)Neu5Ac(a2-3)Gal(b1-4)Glc
# Outline: as §1
# [22] = biological target: Neu5Ac(a2-8)Neu5Ac(a2-8)Neu5Ac(a2-8)Neu5Ac(a2-3)[GalNAc(b1-4)]Gal(b1-4)Glc
# Outline: as §1
# [23] = biological target: Neu5Ac(a2-8)Neu5Gc(a2-3)Gal(b1-4)GlcNAc
# Outline: as §1
# Neu5Ac(b2-6)GalNAc = biological target: Neu5Ac(b2-6)GalNAc
# Outline: as §1
# Neu5Gc(a2-6)GalNAc = biological target: Neu5Gc(a2-6)GalNAc
# Outline: as §1
binder,measurement,setting,value
B1,glycan array binding signal (z-score),GalNAc6S(b1-4)GlcNAc,-0.663
same,glycan array binding signal (z-score),Glc(b1-4)Glc,0.069
same,glycan array binding signal (z-score),[1],-0.077
same,glycan array binding signal (z-score),GlcNAc(b1-3)Gal(b1-4)Glc,0.621
same,glycan array binding signal (z-score),[2],0.497
same,glycan array binding signal (z-score),[3],-0.759
same,glycan array binding signal (z-score),[4],-0.604
same,glycan array binding signal (z-score),[5],0.875
same,glycan array binding signal (z-score),[6],-0.359
same,glycan array binding signal (z-score),[7],-0.678
same,glycan array binding signal (z-score),[8],-0.635
same,glycan array binding signal (z-score),[9],-0.638
same,glycan array binding signal (z-score),[10],-0.535
same,glycan array binding signal (z-score),[11],-0.204
same,glycan array binding signal (z-score),[12],4.79
same,glycan array binding signal (z-score),[13],-0.756
same,glycan array binding signal (z-score),[14],-0.496
same,glycan array binding signal (z-score),[15],-0.386
same,glycan array binding signal (z-score),[16],-0.598
same,glycan array binding signal (z-score),[17],-0.093
same,glycan array binding signal (z-score),[18],-0.82
same,glycan array binding signal (z-score),[19],1.34
same,glycan array binding signal (z-score),[20],-0.414
same,glycan array binding signal (z-score),[21],-0.639
same,glycan array binding signal (z-score),[22],0.475
same,glycan array binding signal (z-score),[23],13.3
same,glycan array binding signal (z-score),Neu5Ac(b2-6)GalNAc,-0.726
same,glycan array binding signal (z-score),Neu5Gc(a2-6)GalNAc,-0.244
